Giardia FBPA inh – qHTS Assay for Inhibitors of Fructose-1,6-bisphosphate Aldolase from Giardia Lamblia; Potency, µM (doses to about 59.6 µM), inactives show top-dose activity, negative = inhibition, most hits filed as inhibitors; purified Giardia FBPA; 0.71% of 290,000 active; AID 2451, 2010; also: potency is read from the fitted curve at half-maximal effect; % is scaled to controls: 0 for no effect and ±100 for the full control effect; nearly all actives have a fitted effect of over 55% in size
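Giardia FBPA (40 nM reagent) was preincubated 10 min at RT with compound (up to 57.5 uM final), then substrate plus GAPDH/TPI/NAD/arsenate coupling system with diaphorase/resazurin was added; resorufin fluorescence (525/598 nm) was read after 20 min.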
LmPK inh – qHTS Assay for Inhibitors of Leishmania Mexicana Pyruvate Kinase (LmPK). Q27686. purified LmPK, Kinase-Glo ATP luminescence, 1 h. Potency, µM (top dose mostly 57.5 µM), for the others: top-dose activity change, negative = inhibition, actives largely listed as inhibitors. 0.37% of 290,000 active. AID 1721, 2009; also: potency is read from the fitted curve at half-maximal effect; % is scaled to controls: 0 for no effect and ±100 for the full control effect
Target sequence (Q27686 whole entry, looked up): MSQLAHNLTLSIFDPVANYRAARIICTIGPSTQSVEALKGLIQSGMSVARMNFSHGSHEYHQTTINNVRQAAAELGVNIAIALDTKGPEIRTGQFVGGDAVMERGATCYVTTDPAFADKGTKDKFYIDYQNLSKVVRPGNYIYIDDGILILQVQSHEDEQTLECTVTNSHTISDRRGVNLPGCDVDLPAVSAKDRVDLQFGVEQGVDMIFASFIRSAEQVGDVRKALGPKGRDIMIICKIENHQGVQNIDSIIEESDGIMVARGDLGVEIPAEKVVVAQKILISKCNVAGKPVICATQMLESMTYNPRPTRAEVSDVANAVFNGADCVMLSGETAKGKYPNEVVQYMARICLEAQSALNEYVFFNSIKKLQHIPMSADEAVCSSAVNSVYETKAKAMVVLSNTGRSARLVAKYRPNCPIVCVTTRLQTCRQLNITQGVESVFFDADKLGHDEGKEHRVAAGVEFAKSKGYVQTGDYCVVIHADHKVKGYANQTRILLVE
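Purified LmPK (0.1 nM) with 0.5 mM PEP and 0.1 mM ADP in imidazole buffer pH 7.2 with MgCl2/KCl, 1 h at room temperature. ATP formed was read by luciferase luminescence and normalized to no-enzyme and uninhibited controls.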
TbPYK inhibitor – qHTS of Trypanosoma Brucei Inhibitors. pyruvate kinase (Trypanosoma brucei), Q57TT1. TbPYK enzyme, Kinase-Glo Plus ATP luminescence, 45 min. Potency, µM (top dose mostly 76.8 µM), for the others: at the highest dose activity, negative = inhibition, usual class: inhibitors. 0.12% of 410,000 active; also: potency is read from the fitted curve at half-maximal effect; % is scaled to controls: 0 for no effect and ±100 for the full control effect; nearly all actives have a fitted effect of over 50% in size
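Assay buffer: 50 mM TEA pH 7.2, 100 mM KCl, 10 mM MgCl2, 0.05% BSA, 0.01% Tween-20. Pyruvate kinase from T. brucei plus substrate met compound, then ADP (130 uM final). Luminescence was read post 45 min RT.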
Sm TGR block – qHTS Assay for the Inhibitors of Schistosoma Mansoni Peroxiredoxins. Potency, µM (top dose mostly 114 µM), for the others: at the top dose activity change, negative = inhibition, usual class: inhibitors. purified TGR, DTNB reduction, TNB absorbance 405 nm. 3% of 360,000 active; also: potency is read from the fitted curve at half-maximal effect; % is scaled to controls: 0 for no effect and ±100 for the full control effect; nearly all actives have a fitted effect of over 60% in size
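First, TGR (20 nM dispensed) and NADPH were mixed with compound. Second, a 15 min room-temperature incubation followed. Third, further NADPH and then DTNB were added to start the reaction. Finally, TNB absorbance was monitored kinetically.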
Shiga toxin inh – A qHTS for Small Molecule Inhibitors of Shiga Toxin | AID 2315, 2010 | inhibition, % at 38.7 µM | 9.2% of 290,000 active | Vero cells, Shiga toxin protein synthesis inhibition reporter; in the data active = inhibition mostly above about 28%, no sharp cut-off; inactive = mostly below about 43%; also: 0% is about no effect
CHX counter – Cycloheximide Counterscreen for Small Molecule Inhibitors of Shiga Toxin; cell reporter, cycloheximide protein synthesis inhibition counterscreen; max response, %; 12% of 300,000 active; in the data active = max response mostly above about 13%, no sharp cut-off; inactive = mostly below about 14%; also: read at 38.3 µM for the half of the compounds with a filed dose; 0% is about no effect
* = called active by the depositor; ? = inconclusive; / = no result given. Shown is part of a subset that was picked to be rich in hits. Unless noted, calls follow the shape of the dose curve; as a rule, active = well fitted curve in the direction sought with a large enough effect; inconclusive = small, poorly fitted or top-dose-only effect, or another doubt; inactive = no such curve, though single readings can be large; an effect the other way counts as inactive or inconclusive.

SMILES	Giardia FBPA inh	LmPK inh	TbPYK inhibitor	Sm TGR block	Shiga toxin inh	CHX counter
CCCn1c(N)c(C(=O)CSc2nc(N)cc(=O)[nH]2)c(=O)n(C)c1=O	/	/	5%	-9%	/	/
CCOC(=O)C1CCCN(Cc2cc(=O)oc3cc(C)ccc23)C1 (stereo not drawn)	4%	13%	1%	3%	69*	44*
Cc1cc(/C=C(\C#N)C(=O)NCc2cccs2)c(C)[nH]1	1%	2%	4%	-31%	67	16*
CCOc1cc(C(=O)Nc2ccncc2)cc(OCC)c1OCC	-11%	0%	-8%	9%	-19	-2
O=C(Nc1ccc(CN2CCCCC2)cc1)c1cc(Br)ccc1Cl	4%	0%	3%	4%	6	-1
O=C(Cn1c(=O)n(-c2ccc(F)cc2)c(=O)c2sc3ccccc3c21)N1CCCC1	/	/	1%	3%	/	/
COc1ccc2c(CN(C)c3ccccc3)cc(=O)oc2c1	-23%	13%	-3%	?	48	22*
Cc1occc1C(=O)N/N=C/c1cccc2ccccc12	8%	-2%	-7%	8%	87*	44*
COc1ccccc1CCNC(=O)C(=O)NCC(c1ccco1)S(=O)(=O)c1cccs1 (stereo not drawn)	/	/	4%	18µM*	/	/
CCn1c(CN2CCCCC2)nc2cc(NC(=O)c3ccc([N+](=O)[O-])cc3)ccc21	/	/	-4%	-4%	/	/
COCCNC(=O)c1c(NC(=O)c2ccco2)n(Cc2ccccc2)c2nc3ccccc3nc12	?	12%	-11%	25µM*	-14	-3
CCC1=C(OC(=O)N(CC)CC)N2C(=O)OC(=NCC3CC3)[C@]2(C)[C@H]2C1=CC[C@H]1C(=O)N(c3ccccc3)C(=O)[C@H]12	-3%	/	/	/	/	/
CCN(c1ccccc1)S(=O)(=O)c1ccc2ccccc2c1	7%	3%	-7%	0%	17	2
O=C1C(=C(O)c2ccccc2)C(=O)c2ccccc21	-5%	0%	0%	-15%	24	14*
CN(Cc1ccc2c(c1)CCCN2C)C(=O)[C@H]1O[C@@H](n2ccc(=O)[nH]c2=O)[C@H](O)[C@@H]1O	/	/	-1%	/	/	/
CSc1ncccc1C(=O)OCc1ccccc1Cl	7%	-7%	5%	-3%	60	41*
N#CC(C#N)=Cc1ccc(-c2ccccc2)o1	0%	0%	/	?	-3	1
CSc1nc(Nc2ccc(C)cc2)c(C#N)c(-c2ccccc2)n1	/	/	0%	-1%	/	/
On1c2c(c3c4nonc4ccc31)CCCC2	5.6µM*	-5%	/	?	-8	-3
Cc1ccc(C)c(CSc2cn(CCNC(=O)c3cccs3)c3ccccc23)c1	/	/	-3%	10%	/	/
O=C(Cn1nc(Cl)nc1Cl)c1ccc(F)cc1	1%	0%	-1%	9%	-7	9
COc1ccc(N(CC(=O)Nc2cccc(Cl)c2C)S(=O)(=O)c2c(C)nn(C)c2C)cc1	/	/	-3%	4%	/	/
O=C(Nc1ccc(CN2CCOCC2)cc1)c1ccc2ccccc2c1	-4%	-4%	-2%	-28%	46*	59*
COc1ccc(N2CCN(C(=O)CSc3ncccc3-c3nc4ccccc4[nH]3)CC2)cc1	-11%	-1%	-4%	-34%	24	21*
BrC(=C\c1ccccc1)/C=N/N1CCN(c2ccccn2)CC1	-6%	0%	4%	-18%	38*	40*
SMILES	Giardia FBPA inh	LmPK inh	TbPYK inhibitor	Sm TGR block	Shiga toxin inh	CHX counter
COc1ccc(OC)c(NC(=O)c2c(NCc3ccc(N(C)C)cc3)sc3c2CCCC3)c1	/	/	-16%	22µM*	/	/
Cc1ccc(Cl)cc1NC(=O)C(=O)NCCc1sc(-c2ccc(F)cc2)nc1C	/	/	5%	-1%	/	/
CC1SCC(=O)N(CC(=O)Nc2ccc3c(c2)OCCO3)C1=O (stereo not drawn)	1%	1%	-4%	-4%	33	33*
Cc1ccc(OCC(=O)N2CCCc3ccccc32)cc1	3%	-1%	4%	-13%	33*	19
CCC(Sc1nnc2c(n1)[nH]c1ccccc12)C(=O)Nc1ccccc1OC (stereo not drawn)	/	/	-24%	-2%	/	/
CC1c2cccn2CCN1S(=O)(=O)c1ccccc1 (stereo not drawn)	/	/	0%	40µM*	/	/
CC(C)NC(=O)Cn1nc(N2CCN(c3ccccc3)CC2)ccc1=O	/	/	3%	13%	/	/
COc1ccc(-c2cc(C(=O)N3CCN(c4ccccc4OC)CC3)no2)cc1	-4%	-4%	7%	-17%	-8	-5
Cc1cc(C)n2ncc(C(=O)Nc3cccc(O)c3)c2n1	0%	3%	-5%	4%	-18	10
COc1ccc(-c2cn(Cc3ccc(C(=O)c4ccccc4)cc3)nn2)cc1	-2%	0%	4%	33%	62*	43*
CCC1(C)Cc2c(sc3nc(NC)n(C)c(=O)c23)CO1 (stereo not drawn)	5%	-2%	-29%	-20%	27	67*
Cc1cccc2c1cnn2C(=O)Nc1cc(F)ccc1F	2%	-5%	0%	1%	59*	40*
COc1ccc(-n2nc(C(=O)NCC(=O)N3CCCCCC3)c3ccccc3c2=O)c(OC)c1	0%	0%	3%	-2%	55	16*
CCOc1ccc(NC(=O)CN2C(=O)C3CC=CCC3C2=O)cc1 (stereo not drawn)	-7%	-1%	7%	4%	62	27*
O=C(Nc1ccc(CN2CCOCC2)cc1)c1cccc(F)c1	0%	-9%	1%	6%	81*	52*
CCOC(=O)N1CCN(C(=O)/C(=C/c2ccc(N(C)C)cc2)NC(=O)c2ccccc2)CC1	/	/	-7%	-15%	/	/
COc1cc(C(=O)NCCOc2cccc3cccnc23)cc(OC)c1OC	3%	8%	1%	9%	21	6
C/C(=C\C(=O)c1ccccc1)Nc1ccc(O)cc1	?	5%	-8%	-13%	174*	89*
CCOC(=O)c1ccc(NC(=O)Cn2cc(C(=O)c3ccc(Cl)cc3)c(=O)c3ccc(C)nc32)cc1	/	/	-2%	16%	/	/
CCCCCc1ccc(-c2cn(Cc3ccc([N+](=O)[O-])cc3)nn2)cc1	-1%	0%	-6%	9%	5	6
Cc1nc(C)c(C(=O)C2=C(O)C(=O)N(CCN3CCOCC3)C2c2ccco2)s1 (stereo not drawn)	-13%	4%	?	28µM*	-3	-2
CCN(CC)c1ccc(N=Cc2ccc(N(CC)CC)cc2O)cc1	?	-11%	-12%	-30%	29	12
Cc1nc(N)c(C#N)c(-c2ccc3c(c2)OCO3)c1C	5%	-3%	-1%	6%	-2	-3
O=[N+]([O-])c1ccc(/C=C/C2=NN(c3ccccc3)C(c3ccco3)C2)o1 (stereo not drawn)	-5%	-3%	-19%	40µM*	15	12
O=C1NNC(c2ccccc2)=N/C1=C\c1ccccc1	0%	-14%	-1%	4%	-11	-1
